# Compounds with a hit are over-represented: about 2.4% of the library has one in this group of screens.
# FEN1 inh – inhibitors of human flap endonuclease 1; P39748; Recombinant FEN1 flap cleavage, fluorescence, 15 min; Potency, µM (titrated, usually from 114 µM), for the others: at the highest dose activity change, negative = inhibition, usual class: inhibitors; 390,000 compounds, 0.35% hits; also: % is scaled to controls: 0 for no effect and ±100 for the full control effect; nearly all actives have a fitted effect of over 65% in size
#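 Read-out was taken twice, immediately and after 15 min, following addition of 50 nM substrate to 10 nM FEN1 that had sat with test compound for 15 min at room temperature. Curves came from a four-parameter Hill model.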
# WRN helicase inh-1 – blocks human WRN helicase. 360,000 compounds, 0.46% hits. Q14191. WRN helicase unwinding, fluorescent forked duplex, kinetic. Potency, µM (doses to about 114 µM), for the others: top-dose activity change, negative = inhibition, usual class: inhibitors; also: % is scaled to controls: 0 for no effect and ±100 for the full control effect; nearly all actives have a fitted effect of over 55% in size
#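 WRN at 20 nM final preincubated with compound 15 min at room temperature; reaction started with 100 nM fluorophore/quencher forked duplex oligonucleotide and 2 mM ATP final. Unwinding followed kinetically by red fluorescence (ex 525, em 598 nm).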
# Pol iota inh – inhibitors of human DNA polymerase iota; Q9UNA4; Pol iota fluorescent replication assay, 10 min; Potency, µM (doses to about 115 µM), for inactives: at the highest dose activity, negative = inhibition, most hits filed as inhibitors; 390,000 compounds, 1% hits; AID 588590
#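 Pol iota at 10 nM preincubated 15 min with compounds at room temperature; reaction started with fluorescent substrate, 50 nM final. Fluorescence read kinetically at 0 and 10 min; buffer-only wells as negative control.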
# Pol beta inh – blocks human DNA polymerase beta activity; AID 485314; 340,000 compounds, 1.3% hits; Pol beta primer extension/strand displacement, fluorescence kinetic; Potency, µM (doses to about 114 µM), for the others: top-dose activity change, negative = inhibition, actives largely listed as inhibitors; also: % is scaled to controls: 0 for no effect and ±100 for the full control effect
#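 Pol beta (10 nM) and compounds were preincubated 15 min at room temperature, then 50 nM substrate (final) started primer extension/strand displacement. Reads were taken at 0 and 10 min; concentration-response data were fitted to a four-parameter Hill equation.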
# Pol eta inh – blocks human DNA polymerase eta activity; recombinant Pol eta, fluorescent DNA replication assay; Potency, µM (highest dose often 114 µM), inactives show at the top dose activity change, negative = inhibition, hits mostly inhibitors; 390,000 compounds, 1.2% hits; AID 588591; also: % is scaled to controls: 0 for no effect and ±100 for the full control effect
#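 Pol eta (10 nM) was preincubated with compounds for 15 min at room temperature, after which fluorescent replication substrate (50 nM final) was added to start the reaction. Fluorescence was read kinetically at 0 and 10 min.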
# Pol kappa inh – inhibitors of human DNA polymerase kappa; Q9UBT6; purified Pol kappa, fluorescent DNA synthesis assay, 10 min; Potency, µM (highest dose often 107 µM), without a hit: at the top dose activity, negative = inhibition, usual class: inhibitors; 400,000 compounds, 0.53% hits; AID 588579; also: % is scaled to controls: 0 for no effect and ±100 for the full control effect
# Target sequence (Q9UBT6 whole entry, looked up): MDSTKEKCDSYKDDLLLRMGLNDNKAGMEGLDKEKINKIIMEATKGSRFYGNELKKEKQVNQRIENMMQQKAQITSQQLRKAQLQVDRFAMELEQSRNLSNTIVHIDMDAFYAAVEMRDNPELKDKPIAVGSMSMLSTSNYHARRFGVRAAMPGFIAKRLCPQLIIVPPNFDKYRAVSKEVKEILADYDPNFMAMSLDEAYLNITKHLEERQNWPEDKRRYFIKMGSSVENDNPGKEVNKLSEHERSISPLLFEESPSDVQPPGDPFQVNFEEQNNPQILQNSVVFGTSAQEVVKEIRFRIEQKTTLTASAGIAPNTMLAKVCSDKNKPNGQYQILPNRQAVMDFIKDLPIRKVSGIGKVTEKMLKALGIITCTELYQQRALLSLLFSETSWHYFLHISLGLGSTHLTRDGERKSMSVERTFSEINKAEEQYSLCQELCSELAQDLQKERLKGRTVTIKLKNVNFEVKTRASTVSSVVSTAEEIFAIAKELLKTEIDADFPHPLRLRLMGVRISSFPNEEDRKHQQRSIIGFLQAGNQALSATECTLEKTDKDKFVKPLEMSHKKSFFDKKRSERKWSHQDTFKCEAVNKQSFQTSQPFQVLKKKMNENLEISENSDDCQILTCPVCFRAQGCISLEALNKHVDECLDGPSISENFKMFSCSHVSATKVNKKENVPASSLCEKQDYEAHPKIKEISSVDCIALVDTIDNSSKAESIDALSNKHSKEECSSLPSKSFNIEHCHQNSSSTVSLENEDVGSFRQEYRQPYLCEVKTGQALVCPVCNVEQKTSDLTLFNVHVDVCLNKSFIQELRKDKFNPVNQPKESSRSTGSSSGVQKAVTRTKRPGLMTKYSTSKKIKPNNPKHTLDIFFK
#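 Readout: fluorescence, taken kinetically at 0 and 10 min. Conditions: 10 nM Pol kappa, 15 min RT compound preincubation, 50 nM substrate final. Controls: enzyme-free buffer wells.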
# WRN helicase inh-2 – confirmation of human WRN helicase inhibitors. shares compounds with WRN helicase inh-1. WRN helicase DNA unwinding, fluorescence kinetic. Potency, µM (doses to about 57.1 µM), without a hit: at the top dose activity, negative = inhibition, usual class: inhibitors. 610 compounds, 63% hits; also: nearly all actives have a fitted effect of over 65% in size
# TO DNA binding – counter-screen for WRN helicase inhibitors: DNA binding | shares compounds with WRN helicase inh-1 | thiazole orange DNA binding displacement, fluorescence | Potency, µM (top dose mostly 57.1 µM), for the others: at the highest dose activity change, negative = inhibition, actives largely listed as inhibitors | 610 compounds, 10% hits | AID 720499;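 also: drop in dye fluorescence marks compound binding to DNA; % is scaled to controls: 0 for no effect and ±100 for the full control effect; nearly all actives have a fitted effect of over 60% in size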
# BLM counter – blocks human BLM helicase in WRN counterscreen. shares compounds with WRN helicase inh-1. AID 720503. Potency, µM (titrated, usually from 57.1 µM), for inactives: at the highest dose activity change, negative = inhibition, most hits filed as inhibitors. Recombinant BLM helicase DNA unwinding, red fluorescence. 610 compounds, 60% hits; also: nearly all actives have a fitted effect of over 60% in size
# * = called active by the depositor; ? = inconclusive; / = no result shown; [ ] = another dose, or the depositor's remark. Calls follow the shape of the dose curve; as a rule, active = well fitted curve in the direction sought with a large enough effect; inconclusive = small, poorly fitted or top-dose-only effect, or another doubt; inactive = no such curve, though single readings can be large; an effect the other way counts as inactive or inconclusive. Potency is read from the fitted curve at half-maximal effect.
SMILES,FEN1 inh,WRN helicase inh-1,Pol iota inh,Pol beta inh,Pol eta inh,Pol kappa inh,WRN helicase inh-2,TO DNA binding,BLM counter
Cc1nn(Cc2noc(C(=O)NC3CCC(C)CC3)n2)c(C)c1Br (stereo not drawn),-14%,-5%,17%,48%,-18%,-14%,/,/,/
Cc1ccc(NC(=O)c2cccc(NC(=O)/C=C/c3ccco3)c2)cc1C,-6%,-8%[11.6 µM],?,?,?,-18%,/,/,/
Cc1ccc(S(=O)(=O)/N=C2/NC(=O)/C(=C/c3cccnc3)S2)cc1,5%,?,?,?,?,-8%,/,/,/
Cc1ccc(C(=O)NNC(=O)c2ccc(S(=O)(=O)N3CCCCC3)cc2)cc1,-16%,35µM*,?,/,-2%,-17%,-17%,-2%,?
CCOC(=O)c1nn(-c2ccccc2C)c(=O)c2c(N)scc12,-4%,?,?,-26%,-4%,-9%,?,35%,?
Cc1nc2c(cc1C(=O)N/N=C/c1ccc(O)c(O)c1)c(=O)n(C)c(=O)n2C,-7%,?,?,45µM*,?,-26%,?,-4%,?
N=C1/C(=C\c2ccc(-c3cc(Cl)cc(Cl)c3)o2)C(=O)N=C2SC=C(c3ccccc3)N12,7%,1%,?,-20%,-9%,-15%,/,/,/
Cc1ccc(NC(=O)N/C=C/c2ccco2)cc1,-15%,?,20µM*,22µM*,50µM*,50µM*,-23%,-28%,14µM*
CCN1CCC(O)(/C=C/c2ccc(C(C)C)cc2)C(C(=O)/C=C/c2ccc(C(C)C)cc2)C1 (stereo not drawn),-25%,16µM*,1%,/,-20%,-15%,-28%,-30%,?
Nc1c(S(=O)(=O)O)cc(NC(=O)c2ccccc2)c2c1C(=O)c1ccccc1C2=O,?,28µM*,?,22µM*,18µM*,-9%,12µM*,11µM*,19µM*
CN1CCN(c2ncc3nc(-c4cccs4)c(=O)n(CCc4ccccc4)c3n2)CC1,/,/,/,/,/,0%[60.1 µM],/,/,/
CC(C)NC(=O)CCn1c(SCc2c(F)cccc2Cl)nc2c(sc3ccccc32)c1=O,-2%,/,21%,-29%,-4%,-6%,/,/,/
CCOc1cccc(NC(=O)/C(C#N)=C/c2cccnc2)c1,-16%,-6%,-16%,2%,-7%,-7%,/,/,/
CN(C)c1ccc(C=Cc2nccc3ccccc23)cc1,/,79µM*,/,/,/,/,?,221%,?
CC(=O)N(C1=C(Cl)C(=O)c2ccccc2C1=O)C1CCCCC1,?,14µM*,?,7%,-10%,-13%,-27%,-16%,?
CCC(C)(C)NC(=O)C1CCN(S(=O)(=O)c2c(C)noc2/C=C/c2ccc(C)cc2)CC1,-6%,/,-1%,-14%,-9%,-5%[60.1 µM],/,/,/
COc1ccc(-c2csc3nc(-c4ccc(C)cc4)oc(=O)c23)cc1OC,-4%,?,?,?,?,4%,12µM*,85%,1.9µM*
Cc1cccc(NC(=O)NNC(=O)COc2ccc3ccccc3c2)c1,-3%,12%,11%,8%,-4%,5%,/,/,/
COc1ccc(NC(=O)Nc2cccs2)cn1,12%,5%,39%,19%,-14%,-13%,/,/,/
CC(=O)NC1C(=O)N(CCN2CCOCC2)c2ccc(Cl)cc21 (stereo not drawn),?,22µM*,?,35%,?,-16%,-10%,-12%,-30%
